The text below walks through data of the supplement of paper PMC12067093, “Discovery and optimisation of a covalent ligand for TRIM25 and its application to targeted protein ubiquitination” (Chemical Science, 2025).

Compound in the test: CC1Cc2ccccc2N1C(=O)C1CCCN(C1)C(=O)CCl (mixture of isomers) [TRIM25 ligand 11 (diastereomer mixture)]
Put plainly: probe-labelled cysteine peptide fold change vs DMSO (competition) (log2 fold change); higher = less target engagement (more negative = stronger competition). As to conditions: THP-1, incubation time: 4 h.

The full data set covers some 21,000 targets. This sample favours those with the largest changes.
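Note: competitive chemoproteomic profiling in live THP-1 cells with an iodoacetamide desthiobiotin (IA-DTB) probe, comparing probe-labelled peptide intensities in compound-treated cells against DMSO-treated controls.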

Chain of UniProt Q86X76 (Q86X76 whole entry, looked up): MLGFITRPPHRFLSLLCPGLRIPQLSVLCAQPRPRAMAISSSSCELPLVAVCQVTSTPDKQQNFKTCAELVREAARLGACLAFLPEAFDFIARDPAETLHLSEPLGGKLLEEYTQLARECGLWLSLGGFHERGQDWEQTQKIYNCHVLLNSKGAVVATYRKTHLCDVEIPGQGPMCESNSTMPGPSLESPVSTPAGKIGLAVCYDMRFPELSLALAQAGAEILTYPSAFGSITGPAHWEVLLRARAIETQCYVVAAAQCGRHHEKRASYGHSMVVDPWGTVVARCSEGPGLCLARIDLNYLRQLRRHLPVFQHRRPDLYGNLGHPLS
Chain of UniProt Q9Y6K5 (Q9Y6K5 whole entry, looked up): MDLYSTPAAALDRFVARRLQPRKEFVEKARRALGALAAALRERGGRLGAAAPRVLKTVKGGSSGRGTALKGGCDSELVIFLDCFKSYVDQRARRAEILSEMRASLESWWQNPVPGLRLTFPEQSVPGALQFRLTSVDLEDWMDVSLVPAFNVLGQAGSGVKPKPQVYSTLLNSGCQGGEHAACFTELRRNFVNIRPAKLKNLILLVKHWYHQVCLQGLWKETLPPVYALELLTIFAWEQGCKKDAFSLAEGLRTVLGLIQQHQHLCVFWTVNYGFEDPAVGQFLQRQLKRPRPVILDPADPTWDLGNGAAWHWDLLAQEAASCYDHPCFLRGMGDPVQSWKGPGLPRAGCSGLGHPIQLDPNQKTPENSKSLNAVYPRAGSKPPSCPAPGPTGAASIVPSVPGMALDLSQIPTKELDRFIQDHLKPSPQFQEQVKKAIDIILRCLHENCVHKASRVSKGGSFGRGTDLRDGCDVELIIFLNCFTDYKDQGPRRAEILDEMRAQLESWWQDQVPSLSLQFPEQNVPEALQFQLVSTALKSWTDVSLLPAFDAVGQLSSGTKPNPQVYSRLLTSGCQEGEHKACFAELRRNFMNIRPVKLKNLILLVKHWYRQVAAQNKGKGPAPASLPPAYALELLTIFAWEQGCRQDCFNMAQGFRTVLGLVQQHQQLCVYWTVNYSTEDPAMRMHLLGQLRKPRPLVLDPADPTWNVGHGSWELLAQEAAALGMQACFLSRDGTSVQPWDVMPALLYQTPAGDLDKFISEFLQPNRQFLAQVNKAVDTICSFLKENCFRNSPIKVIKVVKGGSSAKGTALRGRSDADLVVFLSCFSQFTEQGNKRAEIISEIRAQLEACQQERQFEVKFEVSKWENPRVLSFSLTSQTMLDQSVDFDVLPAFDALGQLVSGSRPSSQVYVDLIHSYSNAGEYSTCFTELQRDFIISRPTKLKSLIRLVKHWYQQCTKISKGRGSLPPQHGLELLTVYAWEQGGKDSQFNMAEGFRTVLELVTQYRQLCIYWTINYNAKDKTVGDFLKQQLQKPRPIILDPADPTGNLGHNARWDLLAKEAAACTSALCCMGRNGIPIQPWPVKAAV
Chain of UniProt P12004 (P12004 whole entry, looked up): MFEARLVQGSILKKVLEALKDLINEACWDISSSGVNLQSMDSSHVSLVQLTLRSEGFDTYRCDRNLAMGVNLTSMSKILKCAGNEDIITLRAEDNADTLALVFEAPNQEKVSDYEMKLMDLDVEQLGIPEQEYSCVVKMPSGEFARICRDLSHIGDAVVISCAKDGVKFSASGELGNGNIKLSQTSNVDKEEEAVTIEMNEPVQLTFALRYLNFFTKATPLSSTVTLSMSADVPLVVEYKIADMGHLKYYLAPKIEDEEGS
Chain of UniProt Q29RF7 (Q29RF7 whole entry, looked up): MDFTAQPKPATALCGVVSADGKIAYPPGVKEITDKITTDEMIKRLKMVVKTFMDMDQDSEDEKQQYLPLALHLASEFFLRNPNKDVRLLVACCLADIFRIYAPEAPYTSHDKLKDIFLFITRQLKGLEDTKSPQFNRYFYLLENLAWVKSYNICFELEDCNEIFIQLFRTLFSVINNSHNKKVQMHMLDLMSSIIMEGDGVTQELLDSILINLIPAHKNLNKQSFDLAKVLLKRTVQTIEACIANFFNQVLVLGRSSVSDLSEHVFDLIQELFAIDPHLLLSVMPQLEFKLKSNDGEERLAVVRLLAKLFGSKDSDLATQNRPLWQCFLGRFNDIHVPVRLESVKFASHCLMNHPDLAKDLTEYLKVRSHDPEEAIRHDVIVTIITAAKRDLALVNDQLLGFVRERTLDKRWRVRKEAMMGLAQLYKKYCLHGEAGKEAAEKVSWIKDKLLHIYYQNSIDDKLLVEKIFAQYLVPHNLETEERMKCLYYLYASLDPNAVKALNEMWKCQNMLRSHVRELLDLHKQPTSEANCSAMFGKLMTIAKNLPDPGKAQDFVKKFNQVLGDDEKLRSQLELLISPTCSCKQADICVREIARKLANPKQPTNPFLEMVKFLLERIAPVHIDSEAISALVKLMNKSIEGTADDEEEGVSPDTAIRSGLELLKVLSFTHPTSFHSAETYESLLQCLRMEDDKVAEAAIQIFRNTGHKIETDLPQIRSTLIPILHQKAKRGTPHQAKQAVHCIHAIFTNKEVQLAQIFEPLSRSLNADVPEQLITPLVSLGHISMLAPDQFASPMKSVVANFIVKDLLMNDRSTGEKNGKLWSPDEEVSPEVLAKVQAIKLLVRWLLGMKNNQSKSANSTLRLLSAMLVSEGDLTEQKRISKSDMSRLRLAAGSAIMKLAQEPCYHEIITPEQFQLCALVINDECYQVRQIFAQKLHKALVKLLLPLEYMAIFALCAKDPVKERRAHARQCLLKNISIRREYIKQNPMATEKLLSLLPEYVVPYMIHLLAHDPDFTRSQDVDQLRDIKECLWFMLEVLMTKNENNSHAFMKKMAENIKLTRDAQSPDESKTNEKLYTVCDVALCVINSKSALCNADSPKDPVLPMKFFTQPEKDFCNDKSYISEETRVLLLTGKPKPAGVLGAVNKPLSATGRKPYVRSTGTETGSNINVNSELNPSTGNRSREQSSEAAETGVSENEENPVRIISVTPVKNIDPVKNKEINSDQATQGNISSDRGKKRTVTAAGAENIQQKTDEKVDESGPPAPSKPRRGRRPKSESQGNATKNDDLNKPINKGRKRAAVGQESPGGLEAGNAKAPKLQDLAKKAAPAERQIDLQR
Chain of UniProt Q9BRP1 (Q9BRP1 whole entry, looked up): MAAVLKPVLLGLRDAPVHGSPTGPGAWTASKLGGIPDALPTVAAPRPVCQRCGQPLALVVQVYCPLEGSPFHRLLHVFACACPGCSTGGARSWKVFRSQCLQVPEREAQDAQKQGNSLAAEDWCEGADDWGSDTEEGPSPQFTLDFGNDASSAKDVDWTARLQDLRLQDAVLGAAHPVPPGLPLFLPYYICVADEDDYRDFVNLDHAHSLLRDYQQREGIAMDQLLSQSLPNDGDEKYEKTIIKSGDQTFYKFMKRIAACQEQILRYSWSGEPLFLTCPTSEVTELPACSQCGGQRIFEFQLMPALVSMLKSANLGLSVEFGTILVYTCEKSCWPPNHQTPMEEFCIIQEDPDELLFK
Chain of UniProt O96028 (O96028 whole entry, looked up): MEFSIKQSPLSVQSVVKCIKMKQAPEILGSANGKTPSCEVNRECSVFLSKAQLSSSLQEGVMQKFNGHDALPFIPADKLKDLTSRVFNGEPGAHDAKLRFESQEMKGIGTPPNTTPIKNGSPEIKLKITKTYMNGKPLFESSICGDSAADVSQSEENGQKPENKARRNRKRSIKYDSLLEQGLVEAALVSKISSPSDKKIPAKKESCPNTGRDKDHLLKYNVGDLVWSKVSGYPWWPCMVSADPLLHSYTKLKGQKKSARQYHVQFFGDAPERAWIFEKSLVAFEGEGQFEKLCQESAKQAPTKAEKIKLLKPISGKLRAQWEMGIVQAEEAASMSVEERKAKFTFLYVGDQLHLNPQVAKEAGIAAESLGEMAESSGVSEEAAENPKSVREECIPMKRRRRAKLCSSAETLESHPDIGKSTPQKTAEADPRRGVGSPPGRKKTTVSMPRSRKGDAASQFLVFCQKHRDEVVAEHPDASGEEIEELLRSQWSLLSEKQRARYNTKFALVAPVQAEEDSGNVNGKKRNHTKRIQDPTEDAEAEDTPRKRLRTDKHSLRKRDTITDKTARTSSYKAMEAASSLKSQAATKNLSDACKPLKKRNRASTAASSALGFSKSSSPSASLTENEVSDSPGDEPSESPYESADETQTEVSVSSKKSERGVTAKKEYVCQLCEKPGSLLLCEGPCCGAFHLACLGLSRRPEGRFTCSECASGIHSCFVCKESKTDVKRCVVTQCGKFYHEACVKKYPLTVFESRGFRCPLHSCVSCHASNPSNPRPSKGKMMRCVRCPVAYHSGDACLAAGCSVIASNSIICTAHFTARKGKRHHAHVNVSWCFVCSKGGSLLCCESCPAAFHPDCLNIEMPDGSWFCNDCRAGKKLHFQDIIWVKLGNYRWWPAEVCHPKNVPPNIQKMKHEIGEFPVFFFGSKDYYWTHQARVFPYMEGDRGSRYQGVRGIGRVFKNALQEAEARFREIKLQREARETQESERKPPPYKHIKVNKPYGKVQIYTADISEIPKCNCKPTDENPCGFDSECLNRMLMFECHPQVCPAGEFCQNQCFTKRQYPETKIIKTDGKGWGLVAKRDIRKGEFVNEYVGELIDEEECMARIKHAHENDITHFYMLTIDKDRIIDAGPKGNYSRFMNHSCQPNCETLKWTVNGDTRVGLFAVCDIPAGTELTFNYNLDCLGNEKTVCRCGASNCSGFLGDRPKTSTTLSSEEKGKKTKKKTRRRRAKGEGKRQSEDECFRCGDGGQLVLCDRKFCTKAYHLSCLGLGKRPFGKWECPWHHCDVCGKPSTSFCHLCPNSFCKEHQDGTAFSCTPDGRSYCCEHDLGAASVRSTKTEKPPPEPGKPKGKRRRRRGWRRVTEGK
Chain of UniProt P61970 (P61970 whole entry, looked up): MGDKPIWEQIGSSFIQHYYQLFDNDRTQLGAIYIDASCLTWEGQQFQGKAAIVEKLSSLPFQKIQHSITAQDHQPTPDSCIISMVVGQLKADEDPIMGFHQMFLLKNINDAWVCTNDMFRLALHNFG
Chain of UniProt Q56VL3 (Q56VL3 whole entry, looked up): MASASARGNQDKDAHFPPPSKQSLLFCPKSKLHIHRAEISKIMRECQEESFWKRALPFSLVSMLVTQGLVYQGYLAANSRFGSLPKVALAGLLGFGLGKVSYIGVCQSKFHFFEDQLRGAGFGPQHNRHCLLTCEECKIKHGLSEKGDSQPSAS

“NUP43_Q8NFH3_222_VPLHCVDRHPNQQHVVATGGQDGMLSIWDVR (UniProt Q8NFH3)”: the “probe-labelled cysteine peptide fold change” value by setting is: (10 µM) 0.271; (50 µM) 0.0847.

For “NUDC_Q9Y266_188_WTQTLSELDLAVPFCVNFR (UniProt Q9Y266)”, the “probe-labelled cysteine peptide fold change” value reads like this: (10 µM) -0.0574; (50 µM) 0.00376.

For the target “NIT1_Q86X76_251+259_AIETQCYVVAAAQCGR (UniProt Q86X76)”, the “probe-labelled cysteine peptide fold change” value (10 µM) is 0.553 and the “probe-labelled cysteine peptide fold change” value (50 µM) was 0.575.

In the case of “PADI2_Q9Y2J8_629_GLLEPLGLECTFIDDISAYHK (UniProt Q9Y2J8)”, the “probe-labelled cysteine peptide fold change” value by setting is: (10 µM) 0.0551; (50 µM) 0.0618.

On to “PARP14_Q460N5_1274_ECSQQAQQR (UniProt Q460N5)”, for which the “probe-labelled cysteine peptide fold change” value by setting is: (10 µM) 0.0962; (50 µM) -0.0412.

On to “OPLAH_O14841_408_LLPASFPCIFGPGENQPLSPEASR (UniProt O14841)”, for which the “probe-labelled cysteine peptide fold change” value (10 µM) was -0.283 and the “probe-labelled cysteine peptide fold change” value (50 µM) is -0.252.

On to “OCIAD2_Q56VL3_106_VSYIGVCQSK (UniProt Q56VL3)”, for which the “probe-labelled cysteine peptide fold change” value (10 µM) was -0.0503 and the “probe-labelled cysteine peptide fold change” value (50 µM) was 0.116.

Turning to “NOL9_Q5SY16_219_WSMQNFSPQCSIVLLEHLK (UniProt Q5SY16)”, the “probe-labelled cysteine peptide fold change” value reads like this: (10 µM) 0.0873; (50 µM) 0.0078.

Turning to “ORC5_O43913_10_PHLENVVLCR (UniProt O43913)”, the “probe-labelled cysteine peptide fold change” value by setting is: (10 µM) -0.0683; (50 µM) -0.0422.

For the target “PCNA_P12004_135_LMDLDVEQLGIPEQEYSCVVK (UniProt P12004)”, the “probe-labelled cysteine peptide fold change” value is -0.113 (10 µM) and 0.0916 (50 µM).

“NFIX_Q14938_6_MYSPYCLTQDEFHPFIEALLPHVR (UniProt Q14938)”: the “probe-labelled cysteine peptide fold change” value (10 µM) was 0.072 and the “probe-labelled cysteine peptide fold change” value (50 µM) was -0.567.

Turning to “PAICS_P22234_266_SESQCR (UniProt P22234)”, the “probe-labelled cysteine peptide fold change” value by setting is: (10 µM) 1.85; (50 µM) 1.12.

“OSGEP_Q9NPF4_160_IFGETIDIAVGNCLDR (UniProt Q9NPF4)”: the “probe-labelled cysteine peptide fold change” value reads like this: (10 µM) 0.0104; (50 µM) -0.0314.

On to “NSUN5_Q96P11_278+279_AGVSCCELAEEDFLAVSPSDPR (UniProt Q96P11)”, for which the “probe-labelled cysteine peptide fold change” value (10 µM) was 0.234 and the “probe-labelled cysteine peptide fold change” value (50 µM) is -0.117.

On to “NDUFB7_P17568_90_HDWDYCEHR (UniProt P17568)”, for which the “probe-labelled cysteine peptide fold change” value came to 0.161 (10 µM) and 0.191 (50 µM).

Turning to “PDS5A_Q29RF7_686_VLSFTHPTSFHSAETYESLLQCLR (UniProt Q29RF7)”, the “probe-labelled cysteine peptide fold change” value by setting is: (10 µM) -0.152; (50 µM) -0.172.

Turning to “NVL_O15381_460_LPQAFDFCHLAHLTPGFVGADLMALCR (UniProt O15381)”, the “probe-labelled cysteine peptide fold change” value is, setting by setting: (10 µM) -0.219; (50 µM) -0.00784.

For “NUP205_Q92621_1032_TCLHAILNILEK (UniProt Q92621)”, the “probe-labelled cysteine peptide fold change” value reads like this: (10 µM) 0.00038; (50 µM) -0.0819.

As for “NLRX1_Q86UT6_779_DLRDLLLHDQCQITTLR (UniProt Q86UT6)”, the “probe-labelled cysteine peptide fold change” value was -0.173 (10 µM) and -0.114 (50 µM).

Take “NUP93_Q8N1F7_328_CGDLLAASQVVNR (UniProt Q8N1F7)”: the “probe-labelled cysteine peptide fold change” value is 0.0268 (10 µM) and 0.221 (50 µM).

For “PASK_Q96RG2_759+761_ELFFSDQTDQTSSNCSCATSELR (UniProt Q96RG2)”, the “probe-labelled cysteine peptide fold change” value is 0.0516 (10 µM) and 0.0688 (50 µM).

Turning to “PDCD2L_Q9BRP1_191_LQDAVLGAAHPVPPGLPLFLPYYICVADEDDYRDFVNLDHAHSLLR (UniProt Q9BRP1)”, the “probe-labelled cysteine peptide fold change” value is -0.928 (10 µM) and 0.29 (50 µM).

Take “NUP160_Q12769_1042_QLVVVLCER (UniProt Q12769)”: the “probe-labelled cysteine peptide fold change” value turned out to be 0.25 (10 µM) and 0.0629 (50 µM).

For “OAS3_Q9Y6K5_350_AGCSGLGHPIQLDPNQK (UniProt Q9Y6K5)”, the “probe-labelled cysteine peptide fold change” value is -0.0319 (10 µM) and -0.0671 (50 µM).

With “PCDH17_O14917_335_DLGPNPIPAHCK (UniProt O14917)”, the “probe-labelled cysteine peptide fold change” value (10 µM) came to 0.6 and the “probe-labelled cysteine peptide fold change” value (50 µM) came to 0.546.

On to “NSD2_O96028_1102_KGEFVNEYVGELIDEEECMAR (UniProt O96028)”, for which the “probe-labelled cysteine peptide fold change” value was -0.163 (10 µM) and -0.0932 (50 µM).

With “PA2G4_Q9UQ80_296_MGVVECAKHELLQPFNVLYEK (UniProt Q9UQ80)”, the “probe-labelled cysteine peptide fold change” value is, setting by setting: (10 µM) -0.781; (50 µM) -0.434.

Turning to “NUP98_P52948_1711_HIQQVDCSGNDLEQLHIK (UniProt P52948)”, the “probe-labelled cysteine peptide fold change” value (10 µM) turned out to be 0.207 and the “probe-labelled cysteine peptide fold change” value (50 µM) stood at 0.108.

As to “NUTF2_P61970_80_IQHSITAQDHQPTPDSCIISMVVGQLKADEDPIMGFHQMFLLK (UniProt P61970)”, the “probe-labelled cysteine peptide fold change” value was -0.758 (10 µM) and -0.409 (50 µM).

Regarding “OSBPL3_Q9H4L5_114_CIDLDTEEHIYHLK (UniProt Q9H4L5)”, the “probe-labelled cysteine peptide fold change” value (10 µM) is -0.0859 and the “probe-labelled cysteine peptide fold change” value (50 µM) came out at 0.0383.

As for “NUP160_Q12769_529_NLQQEFWCK (UniProt Q12769)”, the “probe-labelled cysteine peptide fold change” value (10 µM) came out at 0.248 and the “probe-labelled cysteine peptide fold change” value (50 µM) was found to be 0.177.

For the target “NUP107_P57740_749_EHLCIR (UniProt P57740)”, the “probe-labelled cysteine peptide fold change” value (10 µM) was found to be 0.128 and the “probe-labelled cysteine peptide fold change” value (50 µM) came out at 0.0884.

In the case of “NUDT4B_A0A024RBG1_28_AACLCFR<|>NUDT3_O95989_25_AACLCFR<|>NUDT10_Q8NFP7_24_AACLCFR<|>NUDT11_Q96G61_24_AACLCFR<|>NUDT4_Q9NZJ9_25_AACLCFR (UniProt Q9NZJ9+Q8NFP7+Q96G61+O95989)”, the “probe-labelled cysteine peptide fold change” value is, setting by setting: (10 µM) 0.153; (50 µM) 0.0838.

As for “NOP58_Q9Y2X3_106_LNLSCIHSPVVNELMR (UniProt Q9Y2X3)”, the “probe-labelled cysteine peptide fold change” value was found to be 0.0103 (10 µM) and 0.12 (50 µM).

Regarding “NSUN5_Q96P11_308_YHEVHYILLDPSCSGSGMPSR (UniProt Q96P11)”, the “probe-labelled cysteine peptide fold change” value reads like this: (10 µM) -0.725; (50 µM) -0.0597.

For the target “OS9_Q13438_181_CDLNGRPR (UniProt Q13438)”, the “probe-labelled cysteine peptide fold change” value stood at 0.0235 (10 µM) and 0.139 (50 µM).

On to “PACSIN2_Q9UNF0_465_MEDEDEQGWCK (UniProt Q9UNF0)”, for which the “probe-labelled cysteine peptide fold change” value (10 µM) was 0.118 and the “probe-labelled cysteine peptide fold change” value (50 µM) amounted to 0.00577.

Take “NLRX1_Q86UT6_713_CTVVAAVLGSGR (UniProt Q86UT6)”: the “probe-labelled cysteine peptide fold change” value by setting is: (10 µM) -0.136; (50 µM) 0.223.
